Only some compounds are listed: those with a hit (about 3.2% of all), similar ones and a draw of the others.
rCAG RNA binder: binds r(CAG) RNA repeats; r(CAG) RNA repeat, TO-PRO-1 dye displacement fluorescence; inhibition, % at 3 µM; 370,000 tested, 1.3% active;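 active means inhibition above the plate cutoff, the mean of all test compounds on that plate plus 3 SD, cut at about 35% in these data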;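 further: 0% = DMSO alone and 100% = 100 µM mitoxantrone as full dye displacement; higher means more dye released from RNA so lower well fluorescence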
DSG3 Ab inh: blocks pemphigus antibody binding to human desmoglein-3. P32926. DSG3-coupled beads, scFv-anti-DSG3-GFP binding, flow cytometry; active compounds read low. binding (percent of control), % at 10 µM. 310,000 tested, 0.48% active;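 active means binding more than 3 SD below its plate's average and above zero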;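 further: hits lower antibody fragment binding to DSG3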
Target sequence (P32926 whole entry, looked up, the tested form may be a part): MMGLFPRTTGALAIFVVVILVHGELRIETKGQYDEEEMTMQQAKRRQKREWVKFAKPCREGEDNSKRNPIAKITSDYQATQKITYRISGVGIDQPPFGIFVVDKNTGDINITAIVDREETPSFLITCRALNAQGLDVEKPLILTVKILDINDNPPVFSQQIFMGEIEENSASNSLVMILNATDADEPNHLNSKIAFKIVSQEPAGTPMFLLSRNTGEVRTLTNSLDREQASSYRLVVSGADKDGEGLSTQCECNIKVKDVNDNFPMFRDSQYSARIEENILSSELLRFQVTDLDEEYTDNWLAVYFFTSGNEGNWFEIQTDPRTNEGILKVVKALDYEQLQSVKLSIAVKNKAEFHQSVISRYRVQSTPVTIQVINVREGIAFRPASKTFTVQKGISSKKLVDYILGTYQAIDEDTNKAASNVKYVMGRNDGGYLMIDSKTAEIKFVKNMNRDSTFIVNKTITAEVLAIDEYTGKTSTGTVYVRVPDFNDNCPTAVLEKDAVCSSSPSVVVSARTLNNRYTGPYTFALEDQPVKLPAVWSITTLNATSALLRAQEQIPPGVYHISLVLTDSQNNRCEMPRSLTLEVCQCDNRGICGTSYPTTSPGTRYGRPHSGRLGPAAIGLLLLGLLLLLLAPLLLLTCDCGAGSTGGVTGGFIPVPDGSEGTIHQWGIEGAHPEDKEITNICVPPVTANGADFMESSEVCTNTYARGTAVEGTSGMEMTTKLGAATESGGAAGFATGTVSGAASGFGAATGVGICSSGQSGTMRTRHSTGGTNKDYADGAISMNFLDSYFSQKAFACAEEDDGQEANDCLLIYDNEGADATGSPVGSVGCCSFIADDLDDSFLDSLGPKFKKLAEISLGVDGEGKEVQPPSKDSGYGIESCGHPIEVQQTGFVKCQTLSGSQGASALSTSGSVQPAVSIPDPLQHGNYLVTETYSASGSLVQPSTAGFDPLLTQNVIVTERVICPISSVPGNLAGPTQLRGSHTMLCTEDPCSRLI
bovine MsrA act: activates bovine MsrA enzyme; activation, % at 10.6 µM; purified bovine MsrA, absorbance read-out; 360,000 tested, 0.3% active; in the data active means activation above about 7.5%;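 further: 0% = vehicle and 100% = reference activator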
MsrA inhibitor: bovine MsrA inhibition. purified bovine MsrA, absorbance read-out. inhibition, % at 15.5 µM. 360,000 tested, 0.75% active. AID 651718;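 further: 0% = vehicle wells with enzyme and 100% = reference inhibitor wells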
DAGLB inhibitor: diacylglycerol lipase beta (human) inhibition; Q8NCG7; HEK293T DAGLB membrane lysate, EnzChek fluorogenic substrate; inhibition, % at 5.17 µM; 340,000 tested, 0.059% active; AID 504411; in the data active means inhibition above about 34%;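 further: 0% = enzyme with vehicle and 100% = wells lacking enzyme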
NadD block: inhibitors of Staphylococcus aureus NadD. purified NadD enzyme, colorimetric absorbance read-out. 360,000 tested, 0.78% active. inhibition, % at 20 µM; in the data active means inhibition above about 26%
NadD conf: confirmation of Staphylococcus aureus NadD inhibitors; purified S. aureus NadD, colorimetric enzyme assay; inhibition, % at 20 µM; shares compounds with NadD block; 2,000 tested, 13% active; in the data active means inhibition mostly above about 42%, no sharp cut-off; inactive means mostly below about 42%
MsrA conf: bovine MsrA inhibition, confirmed | shares compounds with MsrA inhibitor | purified bovine MsrA, absorbance read-out | inhibition, % at 15.5 µM | 2,300 tested, 41% active;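 further: coupled to thioredoxin reductase with NADPH and selenocystamine and DMSO as substrate; 0% = vehicle only and 100% = full effect of reference inhibitor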
rCAG binder conf: r(CAG) RNA repeat binding, confirmation; shares compounds with rCAG RNA binder; TO-PRO-1 dye displacement fluorescence; inhibition, % at 3 µM; 4,300 tested, 70% active; AID 652065;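 active means inhibition above a per-plate cutoff, the mean inhibition of sample wells plus 3 SD, cut at about 35% in these data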;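 further: loss of TO-PRO-1 fluorescence as compound displaces dye from 1x1 AA loop RNA; 0% = DMSO only wells and 100% = 100 µM mitoxantrone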
dCAG dye counter: DNA CAG dye complex inhibition counter-screen; shares compounds with rCAG RNA binder; 4,300 tested, 94% active; AID 652068; d(CAG) DNA oligo TO-PRO-1 dye displacement, fluorescence; inhibition, % at 3 µM;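 active means inhibition above its plate's cutoff, the mean test-well inhibition plus 3 SD, cut at about 4.8% in these data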;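 further: 0% = DNA dye mix with DMSO and 100% = 100 µM mitoxantrone; hits displace the dye from DNA and so lower well fluorescence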
Starred values were filed as active, the others as inactive; nt = no result given. Unless noted, no stated cut-off is given here; in the data, active means inhibition above about 4.5%; inactive means the rest.

SMILES | rCAG RNA binder | DSG3 Ab inh | bovine MsrA act | MsrA inhibitor | DAGLB inhibitor | NadD block | MsrA conf | others
CCc1ccc(C(O)c2ncc(-c3cccc(OC)c3)[nH]2)cc1 (stereo not drawn) | nt | nt | -2 | nt | nt | -3 | nt
COc1ccc(/C=C2/NC(=O)N(CC(=O)Nc3cccc(C)c3)C2=O)cc1O | 9 | 103 | -4 | 3 | 0 | -4 | nt
S=c1[nH]nc(-c2cc(-c3ccccc3)n[nH]2)n1/N=C/c1ccc(Br)s1 | 71* | nt | 0 | 1 | 11 | 43* | nt | NadD conf=42;rCAG binder conf=79*;dCAG dye counter=46*
COc1cc(NC(=O)Nc2nc(C(N)C(C)C)cs2)cc(OC)c1OC (stereo not drawn) | 25 | nt | -1 | 0 | nt | 2 | nt
COc1ccc(/C=N/NC(=O)c2ccc(CN3c4cccc5cccc(c45)S3(=O)=O)cc2)cc1 | 21 | 95 | 0 | 5.0* | -3 | 31* | 5.2* | NadD conf=33
CN(C)CC(=O)N[C@@H]1C[C@@H]2O[C@@H](CO)CC[C@@H]2O[C@@H]1CCc1ccc(-c2ccc(F)cc2)cc1 | 3 | nt | nt | nt | nt | nt | nt
CCN(CC)c1nc2c3c(nc4c(c3c1C#N)CC(=O)N4c1ccc(Cl)cc1)NC(C)=N2 | 60* | 85 | -3 | 2 | 15 | 45* | nt | NadD conf=27;rCAG binder conf=52*;dCAG dye counter=23*
O=c1cc(-c2ccc(O)c(-c3c(O)cc(O)c4c(=O)cc(-c5ccc(O)cc5)oc34)c2)oc2cc(O)cc(O)c12 | 92* | 100 | -6 | 1 | 3 | 77* | nt | NadD conf=66*;rCAG binder conf=79*;dCAG dye counter=53*
C[C@H](O)[C@@H]1CN2CCc3ccc(N4CCOCC4)cc3[C@@H]2C[C@@H]1N(C)C(=O)c1ccco1 | 4 | nt | nt | nt | nt | nt | nt
CC1(C)Cc2c(sc(/N=C/N3CCCCCC3)c2C#N)C(C)(C)N1 | -10 | 111 | -4 | 1 | 2 | -2 | nt
O=C(O)CC/C(=C/c1cccc(NC(=O)c2ccccc2Cl)c1)c1nc2ccccc2s1 | 71* | nt | -9 | 2 | 5 | 47* | nt | NadD conf=40;rCAG binder conf=75*;dCAG dye counter=40*
COC(=O)C1=C(C)N(Cc2ccc(C(F)(F)F)cc2)C(=NCc2ccc(C(F)(F)F)cc2)NC1c1ccccc1 (stereo not drawn) | 6 | nt | nt | -3 | nt | nt | nt
Oc1ccc(/C=N/NC(=S)N/N=C/c2ccc(O)cc2)cc1 | 11 | 98 | 4 | 6.4* | 4 | 0 | 7.2*
Cc1cccc2sc(NNC(=O)c3ccc(S(=O)(=O)N4CCc5ccccc5C4)cc3)nc12 | 54* | 97 | -3 | 1 | 7 | 38* | nt | NadD conf=51*;rCAG binder conf=59*;dCAG dye counter=30*
O=C(Nc1ccc(F)cc1)Nc1nnc(Cc2ccccc2F)s1 | 45* | 89 | -2 | 3 | 1 | 6 | nt | rCAG binder conf=18;dCAG dye counter=16*
O=C(NC(c1ccc(Cl)cc1)c1cnccn1)C1CCN(CCCOc2ccccc2)CC1 (stereo not drawn) | 1 | nt | 0 | -1 | nt | 2 | nt
O=C(Nc1ccc(-c2nc3ccccc3o2)c(O)c1)c1cc(-n2cnnc2)ccc1Cl | 16 | 103 | 3 | 4.8* | -2 | 30* | 0 | NadD conf=12
CCN1C(C(=O)Nc2cc(C)on2)=C(O)c2ccccc2S1(=O)=O | 2 | 101 | -5 | 5.1* | -4 | -6 | 2
Cc1ccc2c(c1)C(CS(=O)(=O)NCc1ccccc1)NC2 (stereo not drawn) | 9 | nt | nt | nt | nt | nt | nt

Bioassay records from PubChem BioAssay.
